Results filed as inconclusive are left out. Calls of active or inactive are those of the source. The calls were made as follows: active = hit-call score of the fitted dose curve at least 0.9, where 1 is the maximum; inconclusive = response in the unintended direction; inactive = score below 0.9.

This assay is described as follows: Tanguay_ZF_120hpf_SWIM_legacy: (Legacy) Oregon State University Tanguay Lab 120 Hour Post-fertilization zebrafish Assay for Swim Bladder Malformation (AID 2283654).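 Also: swim bladder malformation in each larva scored yes or no under brightfield.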 How it is done: Tanguay_ZF_120hpf_legacy is a whole embryo, multiplexed endpoint assay using zebrafish larvae exposed for 120 hours post fertilization on a 96-well plate.Tanguay_ZF_120hpf_SWIM_legacy is one of one assay component(s) measured or calculated from the Tanguay_ZF_120hpf_legacy assay. It is designed to make measurements of zebrafish development as detected with brightfield microscopy of developing zebrafish embryos.Data from the assay component Tanguay_ZF_120hpf_SWIM_legacy was analyzed into 1 assay endpoints. This assay endpoint, Tanguay_ZF_120hpf_SWIM_legacy, was analyzed in the positive analysis fitting direction relative to DMSO as the negative control and baseline of activity. Using a type of morphology reporter, gain-of-signal activity can be used to understand changes in developmentals as they relate to the whole embryo. To generalize the intended target to other relatable targets, this assay endpoint is annotated to the zebrafish development intended target family, where the subfamily is swim bladder morphogenesis.
Zebrafish husbandry: Tropical 5D wild-type adult zebrafish were housed in at an approximate density of 1000 per 100 gallon tank at the Sinnhuber Aquatic Research Laboratory, Oregon State University, Corvallis, OR. Each tank was kept at standard laboratory conditions of 28C on a 14-h light/10-h dark photoperiod in fish water consisting of reverse osmosis water supplemented with a commercially available salt (Instant Ocean). Spawning funnels were placed into the tanks the night prior, and embryos were collected and staged. To increase bioavailability, the chorion was enzymatically removed using pronase (63.6mg/ml, >/= 3.5U/mg, Sigma-Aldrich: P5147) at 4 hours post fertilization (hpf) using a custom automated dechorionator.Chemical exposures: Six hpf dechorionated embryos were placed 1 embryo per well in a 96-well plate prefilled with 90 ul of EM using automated embryo placement systems (AEPS). Ten microliters of each row of dilution plate 2 was added to 2 exposure plates. The final DMSO concentration used was 0.64% (vol/vol). Thirty-two embryos were also exposed to 5uM trimethyltin chloride (positive control). Plates were sealed to prevent evaporation and foil covered to reduce light exposure and kept in a 28C incubator. Embryos were statically exposed until 120 hpf. At 24 hpf, embryos were assessed for photomotor response using a custom photomotor response analysis tool (PRAT) and for developmental toxicity endpoints (MO24: mortality at 24 hpf, DP: developmental progression, SM: spontaneous movement, and NC: notochord distortion). At 120 hpf, locomotor activity was measured using Viewpoint Zebralab and assessed for 18 endpoints. Zebrafish acquisition and analysis program (ZAAP), a custom program designed to inventory, acquire, and manage zebrafish data, was used to collect developmental endpoints as either present or absent (i.e., binary responses were recorded). If mortality occurred for an embryo (at either 24 or 120 hpf), the non-mortality endpoints were not measured.
Regarding `CCOC(=O)CCC(=O)OCC`, the call was inactive. The value for `CCCCCCCCCCCCCCCC` was “inactive”; that for `CN1CCN(Cc2cc(-c3ccc4[nH]c(=O)oc4c3)co2)[C@@H](c2ccc(F)cc2)C1` was “inactive”. The entry for `COCCOC[C@H](CC1(C(=O)NC2CCC(C(=O)O)CC2)CCCC1)C(=O)Oc1ccc2c(c1)CCC2` (stereo not given in full) is “inactive”; for `COC(=O)c1ccc(O)cc1` it is “inactive”; for `CCCCCCCC=O` it is “inactive”.

Regarding `CCOc1ccc2c(c1)C(C)=CC(C)(C)N2`, the compound was called inactive. The entry for `CC(C)c1ccc(C(=O)N=C(N)N)cc1S(C)(=O)=O` is “inactive”; for `CC(=O)OCCOCCOCCOC(C)=O` it is “inactive”.

As for `Cc1nc(C)nc(N2C[C@@H](C)N(c3ccnc([C@@H](C)O)n3)[C@@H](C)C2)n1`, the compound was called inactive.

In the case of `CN1CCCC1=O`, the result was inactive. The entry for `CCCCCCCCCCCC(=O)OC` is “inactive”; for `Cc1ccc2ncccc2c1` it is “inactive”; for `O=C(O)CCCCC(=O)O` it is “inactive”. The value for `CC=Cc1ccc(O)c(OC)c1` was “inactive”; that for `NS(=O)(=O)c1cc2c(cc1Cl)NCNS2(=O)=O` was “inactive”; that for `O=[N+]([O-])C(CO)(CO)CO` was “inactive”. The value for `O=C(N[C@@H](Cc1ccccc1)[C@@H](O)C(=O)N1C[C@@H](O)[C@@H](O)C1)c1cc2cc(Cl)ccc2[nH]1` was “inactive”. For the compound `COCCOCCOC`, the result was inactive.

Take `O=c1[nH]cc(F)c(=O)[nH]1`: the call was inactive. For the compound `NCC1(Cc2noc(=O)[nH]2)CCCCC1`, the result was inactive. The entry for `Cc1ccc(N(C)C)cc1` is “inactive”; for `COc1ccc(C)cc1N` it is “inactive”; for `Cc1cc(NC(=O)C(=O)O)cc(C)c1Oc1ccc(O)c2c1CCC2` it is “inactive”.

As to `OC[C@@H](O)[C@@H](O)[C@H](O)[C@H](O)CO`, the compound was called inactive. The entry for `O=C(O)Cc1ccccc1Nc1c(Cl)cccc1Cl` is “inactive”. As for `Nc1ccc2c(c1)C(=O)c1ccccc1C2=O`, the outcome was inactive. With `COc1cc(S(=O)(=O)O)c(C)cc1N=Nc1c(O)ccc2cc(S(=O)(=O)O)ccc12`, the outcome was inactive.

For the compound `CC1=C(/C=C/C(C)=C/C=C/C(C)=C/CO)C(C)(C)CCC1`, the call was inactive. The entry for `C[Si]1(C)O[Si](C)(C)O[Si](C)(C)O[Si](C)(C)O1` is “inactive”. The value for `C=CCc1ccc(O)c(OC)c1` was “inactive”; that for `Cc1ccc(Cl)cc1` was “inactive”; that for `Cc1cccc(C)c1O` was “inactive”.

Turning to `CC1(C)CC(N=C=O)CC(C)(CN=C=O)C1` (stereo not given), the compound was called inactive. For the compound `CCc1c(C(=O)NN2CCCCC2)nn(-c2ccc(Cl)cc2Cl)c1-c1ccc(Br)cc1`, the result was inactive. Consider `NC(=O)Cn1c(=O)cc(CCN2CCN(c3nccc4sccc34)CC2)c2ccc(F)cc21`, for which the outcome was inactive. Turning to `O=c1c(O)c(-c2ccc(O)c(O)c2)oc2cc(O)cc(O)c12`, the compound was called inactive. The value for `Nc1ccc(S(=O)(=O)c2ccc(N)cc2)cc1` was “inactive”. Regarding `Cc1ccccc1Cl`, the compound was classed as inactive. The entry for `Cc1cccc(Nc2cc(Cl)nc(SCC(=O)O)n2)c1C` is “inactive”.
